From PubChem BioAssay (NCATS)
Results filed as inconclusive are left out. Active and inactive are the calls of the source. Calls follow the shape of the dose curve; as a rule, active = well fitted inhibition curve with a large enough effect; inconclusive = small, poorly fitted or top-dose-only effect; inactive = flat fitted curve, though single readings scatter.

The compounds below were run on CRL-7250 (assay: Cytotoxic Profiling of Annotated Libraries Using Quantitative High-Throughput Screening (AID 1296008; also: nearly all actives have a fitted effect of over 60% in size)). Conditions: Five cell lines viability, CellTiter-Glo ATP luminescence, 48-72 h; max response: stronger effect = lower value.
In short: (§1)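 Cytotoxicity was measured as CellTiter-Glo ATP luminescence, read after 10 min at room temperature. Compound treatment of the cells lasted 48 or 72 hr at 37 degrees Celsius in a qHTS format.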
% is scaled to controls: 0 for no effect and ±100 for the full control effect; potency is read from the fitted curve at half-maximal effect.

Question: For `COC(C)(C)CCn1nc(Nc2c(C)cccc2C)c2cnc(Nc3ccc(OCCN4CCCC4)c(F)c3)nc21`, which Potency is on record?
Answer: 1160 nM (active)

Question: How did the Potency turn out when `CCOC(=O)c1cnc2ccc(-c3cncc(NS(=O)(=O)c4ccccc4)c3)cn12` was run?
Answer: 4110 nM (active)

Question: `CN1CCC(NC(=O)c2cc(-c3c(O)cc(O)cc3Oc3ccc([N+](=O)[O-])cc3)on2)CC1` was tested. Which Potency did it give?
Answer: 366 nM (active)

Question: How did the Potency turn out when `O=C1C(Cc2ccc(O)cc2)N2C(=O)CCN(C(=O)NCc3ccccc3)C2CN1Cc1cccc2ccccc12` (stereo not drawn) was run?
Answer: 4610 nM (active)

Question: For `COc1cc(N2CCC(N3CCN(C)CC3)CC2)ccc1Nc1ncc(Cl)c(Nc2ccccc2P(C)(C)=O)n1`, which Potency is on record?
Answer: 2060 nM (active)

The compounds below were run on HEK293 in the same assay as above. Conditions: Five cell lines viability, CellTiter-Glo ATP luminescence, 48-72 h; max response: stronger effect = lower value.
In short: as §1

Question: How did the Potency turn out when `COc1ccc(-c2cc3onc(-c4ccncc4)c3c(=O)n2C)cc1` was run?
Answer: 1300 nM (active)

Question: For `COC1CC/C=C(\C)C(=O)Nc2cc(O)cc(c2)CC(C)CC(OC)C(O)C(C)/C=C(\C)C1OC(N)=O` (stereo not drawn), which Potency is on record?
Answer: 2520 nM (active)

Question: For `C=C[C@@]12COC(=O)C(=C)[C@@H]1[C@@H](O)[C@H](C(=C)C(=O)OC)[C@@H](O)C2`, which max response is on record?
Answer: -86.5% (inactive)

Question: How did the Potency turn out when `COC(=O)C1=CO[C@@H](O[C@@H]2O[C@H](CO)[C@@H](O)[C@H](O)[C@H]2O)[C@H]2[C@@H]1C=C[C@]21C=C([C@H](C)OC(=O)/C=C/c2ccc(O)cc2)C(=O)O1` was run?
Answer: 1720 nM (active)

Question: `COc1cc(N2CCC(N)CC2)ccc1Nc1ncc(Cl)c(-c2c[nH]c3ccccc23)n1` was tested. Which Potency did it give?
Answer: 4610 nM (active)

Question: How did the Potency turn out when `C=C(C)Cn1c(SCC(=O)c2cccs2)nc2sc3c(c2c1=O)CCCC3` was run?
Answer: 1640 nM (active)

Question: Which Potency does the source give for `CCc1c[nH]c2ncnc(N3CC[C@](N)(CNC(=O)c4ccc(F)cc4F)C3)c12` here?
Answer: 1160 nM (active)

Question: With `CC[C@@H](C)Nc1cc(C(=O)NC2CC3CCC(C2)N3c2ccc(C(=O)C3CC3)cn2)c(C)cc1C(N)=O` (stereo partly drawn) as the compound, how does the Potency read?
Answer: 130 nM (active)

Question: For `Cc1nc(-c2cn3c(n2)-c2ccc(-c4cnn(C(C)(C)C(N)=O)c4)cc2OCC3)n(C(C)C)n1`, which Potency is on record?
Answer: 6510 nM (active)

Question: With `Cc1csc2c(N[C@@H](C)CN3CCN(S(=O)(=O)c4ccc(Cl)c(Cl)c4)CC3)ncnc12` as the compound, how does the Potency read?
Answer: 366 nM (active)

Question: Which Potency does the source give for `N#Cc1ccc(Nc2nc(-c3ccc(O)cc3O)cs2)cc1C(F)(F)F` here?
Answer: 3260 nM (active)

Question: How did the max response turn out when `CC(C)c1ccccc1OC(=O)NCCc1ccc2ccccc2c1` was run?
Answer: 2.54% (inactive)

Question: Which Potency does the source give for `O=C(Cc1cccc(OC(F)(F)F)c1)Nc1ccc(CCCCc2nnc(NC(=O)Cc3ccccn3)s2)nn1` here?
Answer: 16600 nM (active)

Question: With `COC1=CC(=O)C[C@@H](C)[C@@]12Oc1c(Cl)c(OC)cc(OC)c1C2=O` as the compound, how does the max response read?
Answer: -102% (inactive)

Question: With `Cc1ccc(C(=O)Nc2ccc(CN3CCN(C)CC3)c(C(F)(F)F)c2)cc1C#Cc1cnc2[nH]ncc2c1` as the compound, how does the Potency read?
Answer: 5800 nM (active)

Question: For `CCc1cc(C(N)=O)ccc1-n1nc(C(C)C)c2c(-n3cnc(-c4cnn(C)c4)c3)ccnc21`, which max response is on record?
Answer: -117% (inactive)

Question: Which Potency does the source give for `COc1cc2nc(C3CC3)nc(N3CCN(c4ccccc4OC)CC3)c2cc1OC` here?
Answer: 18400 nM (active)

Question: Which Potency does the source give for `CC[C@@H](C)Nc1cc(C(=O)NC2CC3CC[C@@H](C2)N3c2ccc(C(=O)C3CC3)cn2)c(C)cc1C(N)=O` (stereo partly drawn) here?
Answer: 51.7 nM (active)

Question: For `Nc1nc(O)c(C2=C3C(=Nc4ccccc43)C(=O)NCC2)[nH]1`, which max response is on record?
Answer: -2.48% (inactive)

Question: With `COc1ccc(C[C@H]2COC(=O)[C@@H]2Cc2ccc(O[C@@H]3O[C@H](CO)[C@@H](O)[C@H](O)[C@H]3O)c(OC)c2)cc1OC` as the compound, how does the Potency read?
Answer: 1780 nM (active)

Question: Which Potency does the source give for `COc1cc(O)c2c(c1)C1OC1C[C@H](O)[C@H](O)C(=O)/C=C\C[C@H](C)OC2=O` (stereo partly drawn) here?
Answer: 3660 nM (active)

Question: Which Potency does the source give for `CC(/C=C/C(=O)NO)=C\[C@@H](C)C(=O)c1ccc(N(C)C)cc1` here?
Answer: 1160 nM (active)

Question: How did the Potency turn out when `C/C1=C/CCC2=CC(OC2=O)C(C)(C)/C=C/C1=O` (stereo not drawn) was run?
Answer: 1300 nM (active)

Question: How did the Potency turn out when `CCCCCCOC(=O)/N=C(\N)c1ccc(NCc2nc3cc(C(=O)N(CCC(=O)OCC)c4ccccn4)ccc3n2C)cc1` was run?
Answer: 18400 nM (active)

Question: `C#CCCCn1cc(-c2cccc3c2N[C@H](C)CC(=O)N3)cn1` was tested. Which max response did it give?
Answer: -13.5% (inactive)

Question: With `COC(=O)Nc1cc(Nc2cc(NC3CC3)c3ncc(C#N)n3n2)c(Cl)c(N2CCN(C)CC2)c1` as the compound, how does the Potency read?
Answer: 1320 nM (active)

Question: How did the Potency turn out when `CCCC1(CCC)CCC2(CCN(CCCN(CC)CC)C2)CC1` was run?
Answer: 1840 nM (active)

Question: `COc1ccc(N(C(=O)Nc2c(C)cccc2C)c2cc(Nc3ccc(N4CCN(C)CC4)cc3)ncn2)c(OC)c1` was tested. Which Potency did it give?
Answer: 14600 nM (active)
